This passage reports Potency results from PubChem BioAssay (Tox21).

SMILES strings stand for the structures. Records with an inconclusive call do not appear. A call without a number means that no potency is given here. Active and inactive are the calls of the source. Calls come from the whole dose curve; as a rule, active = well fitted cell-killing curve with a large enough effect in the repeat runs; inconclusive = weak or mixed curves, or effect the other way; inactive = flat fitted curve, though single readings scatter.

A short description of the assay: qHTS assay to identify small molecule antagonists of the constitutive androstane receptor (CAR) signaling pathway - cell viability counter screen (AID 1224837). Note: nearly all actives have a fitted effect of over 45% in size. The note with it: HepG2-CYP2B6-hCAR viability, CellTiter-Fluor, 23 h, co-treated with 50 nM CITCO; series mostly up to 92.4 µM. An excerpt:
National Center for Advancing Translational Sciences [NCATS]
NIH Chemical Genomics Center [NCGC]
U.S. Environmental Protection Agency [EPA]
National Institutes of Environmental Health Sciences [NIEHS]
National Toxicology Program [NTP]
U.S. Food and Drug Administration [FDA]
The constitutive androstane receptor (CAR) is a nuclear receptor which regulates multiple drug metabolizing enzymes (DMEs) and transporters. Activating CAR will generally increase the transcription and subsequent translation of CYP2B6 and CYP3A4. These two DMEs represent about 50% of the drug metabolizing potential in the body. When CAR is deactivated, the metabolizing potential in the body will decrease, subsequently increasing the toxicity in the body or lowering the therapeutic potential of a pro-drug. Recently, there have also been studies performed indicating CARs role in energy metabolism and cancer therapy. Therefore, inhibiting CARs activity could have a potential effect on diabetes and cancer. Identifying environmental toxins and compounds which modulate CAR, through the use of the Tox21 10K compound collection, will be an important step in determining the toxicity and potential therapeutic effects these factors will have on the human body. To differentiate true CAR antagonists from cytotoxic substances, the assay is multiplexed with a cell viability assay.
Tox21 Assay Protocol Summary:
A double-stable (hCAR and CYP2B6-2.2kb) transfected cell line, derived from human hepatoma (HepG2) cells, was utilized for the duration of the quantitative high-throughput screens. The HepG2-CYP2B6-hCAR cells were dispensed at 2500 cells/4 uL/well in 1536-well white solid bottom plates using a Multidrop Combi. After the assay plates were incubated at 37 C/5% CO2 for 4 hrs, 23 nL of compounds at 15 concentrations (from 5-48 columns) or positive control (from 1 to 4 columns) were transferred to the assay plates using a Pintool station. One uL of CITCO (final concentration = 50 nM) was added, using a Flying Reagent Dispenser, inside each well. After a 23 hr incubation period at 37 C/5% CO2, 1 uL of CellTiter-Fluor reagent was added into each well of the assay plates using a Flying Reagent Dispenser. The fluorescence intensity in the plates was then measured using a ViewLux plate reader.
(In general: In qHTS, concentration-response curves come from the screen itself.)
`O=C(O)CCCc1ccc(N(CCCl)CCCl)cc1`: the Potency result was “inactive”.

As to `COC(C)(C)CCCC(C)C/C=C/C(C)=C/C(=O)OC(C)C` (stereo not given), the Potency result is “inactive”. Turning to `COS(=O)(=O)OC`, the Potency result is “inactive”. As for `CCNc1nc(Cl)nc(NC(C)C)n1`, the entry is “inactive”. As for `C=CCN=C=S`, the Potency entry is “inactive”. As for `Cc1cc(Cl)ccc1OC(C)C(=O)O` (stereo not given), the entry is “inactive”. With `COP(=S)(OC)SCN1C(=O)c2ccccc2C1=O`, the Potency entry was “inactive”. Regarding `O=S(=O)(O)OOS(=O)(=O)O`, the Potency result was “inactive”. Regarding `CNCC(O)c1ccc(O)cc1` (stereo not given), the Potency entry was “inactive”. For `C/C=C/c1ccc2c(c1)OCO2`, the Potency entry is “inactive”.

In the case of `Cc1ccc(O)c(C)c1`, the Potency result was “inactive”. For `CCCCCCCCCCCCCCCCCC(=O)O`, the Potency entry was “inactive”. Consider `COc1nc(NC(C)C)nc(NC(C)C)n1`, for which the Potency entry was “inactive”. As for `Cc1ccccc1N`, the entry is “inactive”; as for `O=C(O)Cc1ccccc1`, “inactive”.

In the case of `CC(=O)C1CCOC1=O` (stereo not given), the Potency entry was “inactive”. Turning to `[N-]=[N+]=CC(=O)OC[C@H](N)C(=O)O`, the Potency entry is “inactive”. Turning to `Clc1cnc(Oc2ccc(Oc3ncc(Cl)cc3Cl)cc2)c(Cl)c1`, the Potency result was “inactive”. `CCOC(=O)CC(SP(=O)(OC)OC)C(=O)OCC` (stereo not given): the Potency result was “inactive”. On to `CN(C)NC(=O)CCC(=O)O`, for which the Potency entry is “inactive”.

On to `CCOc1ccc(N)cc1`, for which the Potency entry was “inactive”. Consider `O=[N+]([O-])c1ccc(Cl)cc1`, for which the Potency entry is “inactive”. Take `C=CC(=O)OCCCCCC(C)C`: the Potency result is “inactive”. For the compound `CSc1nnc(C(C)(C)C)c(=O)n1N`, the Potency result was “inactive”. As for `CC(=O)/C=C/c1ccccc1`, the Potency result is “inactive”. As to `CNC(=O)O/N=C(\SC)C(=O)N(C)C`, the Potency entry is “inactive”. As for `Cc1cccc(C)c1N`, the Potency result is “inactive”. With `OCc1ccco1`, the Potency entry is “inactive”.

Regarding `CN(C)C(=O)C(c1ccccc1)c1ccccc1`, the Potency entry was “inactive”. On to `CC(C)CCCCCCOC(=O)c1ccccc1C(=O)OCCCCCCC(C)C`, for which the Potency entry is “inactive”. Then `C=CC#N`, with “inactive”. On to `Oc1c(Br)cc(Br)cc1Br`, for which the Potency result was “inactive”. Consider `ClCCOCCCl`, for which the Potency result is “inactive”. Turning to `Cc1cccc(C)c1NC(=O)CN1CCCC1=O`, the Potency result was “inactive”.

In the case of `CCOP(=S)(OCC)Oc1ccc([N+](=O)[O-])cc1`, the Potency result was “inactive”. Turning to `CCCCC(CC)C(=O)Cl` (stereo not given), the Potency entry was “inactive”. As for `Cc1ccc(N=C=O)cc1N=C=O`, the Potency result is “inactive”. Then `O=[N+]([O-])c1cc([As](=O)(O)O)ccc1O`, with “inactive”; and `O=[N+]([O-])c1ccc(Cl)c(Cl)c1`, with “inactive”.

Take `CN(C)C(=O)Nc1cccc(C(F)(F)F)c1`: the Potency result was “inactive”.
